# From PubChem BioAssay (NCI)
# The panel holds about 83,000 compounds, 20% with a hit somewhere; the sample as a whole holds those more often.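 The test compound was applied at a single concentration to cells in 96-well plates for 48 hours, and percent growth was recorded.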 Activity calls are given as the source filed them. Rule for the calls: active = growth percent below 10; inactive = the rest.
# Assays:
# Assay in all cases: NCI-60 one-dose screen, 48 h (100 = growth as untreated, 0 = no growth, -100 = all killed)
# Conditions in all cases: 10 µM unless noted
# RPMI-8226 leukemia = test system: RPMI-8226 leukemia
# OVCAR-8 ovarian = test system: OVCAR-8 ovarian
# OVCAR-5 ovarian = test system: OVCAR-5 ovarian
# OVCAR-4 ovarian = test system: OVCAR-4 ovarian
# SK-OV-3 ovarian = test system: SK-OV-3 ovarian
# IGROV1 ovarian = test system: IGROV1 ovarian
# OVCAR-3 ovarian = test system: OVCAR-3 ovarian
# HS 578T breast = test system: HS 578T breast
# NCI/ADR-RES ovarian = test system: NCI/ADR-RES ovarian
# T-47D breast = test system: T-47D breast
# BT-549 breast = test system: BT-549 breast
# MDA-MB-435 melanoma = test system: MDA-MB-435 melanoma
# SW-620 colon = test system: SW-620 colon
# MCF7 breast = test system: MCF7 breast
# HCT-116 colon = test system: HCT-116 colon
# HCC-2998 colon = test system: HCC-2998 colon
# KM12 colon = test system: KM12 colon
SMILES,growth (RPMI-8226 leukemia),growth (OVCAR-8 ovarian),growth (OVCAR-5 ovarian),growth (OVCAR-4 ovarian),growth (SK-OV-3 ovarian),growth (IGROV1 ovarian),growth (OVCAR-3 ovarian),growth (HS 578T breast),growth (NCI/ADR-RES ovarian),growth (T-47D breast),growth (BT-549 breast),growth (MDA-MB-435 melanoma),growth (SW-620 colon),growth (MCF7 breast),growth (HCT-116 colon),growth (HCC-2998 colon),growth (KM12 colon)
C=C1C(=O)O[C@H]2[C@H]1CC/C(COC(=O)NCC(=O)Nc1ccc(OC)c(C(N)=O)c1O)=C\CC[C@@]1(C)O[C@@H]21,2.96% (active),75.3% (inactive),102% (inactive),68.3% (inactive),100% (inactive),21.6% (inactive),25.7% (inactive),89.3% (inactive),104% (inactive),34.4% (inactive),47.4% (inactive),56.3% (inactive),10.6% (inactive),18.6% (inactive),36% (inactive),102% (inactive),92.8% (inactive)
COc1c(O)cc2oc3cc(O[C@@H]4OC(C)[C@@H](O)[C@H](O)C4O)c(CC=C(C)C)c(O)c3c(=O)c2c1CC=C(C)C (some centres undefined),73.2% (inactive),99.3% (inactive),119% (inactive),102% (inactive),113% (inactive),83.9% (inactive),94.7% (inactive),98.4% (inactive),102% (inactive),86.6% (inactive),99.3% (inactive),97.9% (inactive),101% (inactive),76% (inactive),94.1% (inactive),94.8% (inactive),87.8% (inactive)
COc1ccc2c(c1)/C(=C1\S/C(=N/c3nnc(C)s3)NC1=O)C(=O)N2Cc1ccc(Cl)cc1,40.3% (inactive),52.2% (inactive),90.5% (inactive),44.7% (inactive),70% (inactive),41.9% (inactive),42.2% (inactive),55.1% (inactive),32% (inactive),42% (inactive),54.6% (inactive),52.8% (inactive),49.3% (inactive),45.8% (inactive),31.7% (inactive),34.2% (inactive),28.6% (inactive)
Cc1c(Br)cccc1NC(=O)c1sc2nc3c(cc2c1N)CN(Cc1ccccc1)CC3,4.4% (active),14.1% (inactive),36.7% (inactive),28.1% (inactive),22.8% (inactive),39.3% (inactive),-7.95% (active),11.3% (inactive),24.2% (inactive),43% (inactive),29.3% (inactive),-42.9% (active),18.4% (inactive),14.9% (inactive),16.8% (inactive),41.1% (inactive),23.5% (inactive)
O=C(O)COc1ccc2c(=O)c3sc4c(=O)c5ccccc5c(=O)c4c3c(=O)c2c1,43.6% (inactive),43.8% (inactive),-53.7% (active),27.8% (inactive),88.1% (inactive),36.6% (inactive),1.75% (active),-10.1% (active),40.8% (inactive),74.1% (inactive),-97% (active),-88.6% (active),10.1% (inactive),-57% (active),24.9% (inactive),-21.1% (active),51.5% (inactive)
CCCCn1c2cc(OCc3cn(-c4ccc(Cl)cc4)nn3)ccc2c2ccnc(C)c21,-34.3% (active),29.7% (inactive),39.5% (inactive),18.2% (inactive),52.9% (inactive),39.3% (inactive),30.1% (inactive),54.2% (inactive),28% (inactive),22.2% (inactive),61.7% (inactive),60.2% (inactive),34.2% (inactive),25.8% (inactive),8.91% (active),43.8% (inactive),41.9% (inactive)
CCCCn1c(=O)c(/C=C/C(=O)/C=C/c2cc3ccccc3n(CCCC)c2=O)cc2ccccc21,-32.1% (active),-0.92% (active),25.9% (inactive),28.5% (inactive),15.6% (inactive),1.5% (active),-15.7% (active),30% (inactive),22.8% (inactive),20.8% (inactive),-54.5% (active),-65.2% (active),-2.85% (active),-0.486% (active),-90.3% (active),-92.6% (active),-75.8% (active)
Cc1c(Cl)cccc1NC(=O)c1sc2nc3c(cc2c1N)COCC3,30.3% (inactive),33.6% (inactive),55.3% (inactive),60.9% (inactive),26.5% (inactive),45.8% (inactive),17.8% (inactive),40.1% (inactive),6.51% (active),32.4% (inactive),49.6% (inactive),-20% (active),22.8% (inactive),16.4% (inactive),19.7% (inactive),65.1% (inactive),31.8% (inactive)
Cc1nc2sc(C(=O)Nc3cccc(Cl)c3C)c(N)c2cc1C(C)O (centres undefined),17.8% (inactive),21.9% (inactive),55.8% (inactive),54.2% (inactive),22.8% (inactive),31.6% (inactive),-5.67% (active),31.8% (inactive),7.9% (active),44.4% (inactive),51.3% (inactive),1.51% (active),38.5% (inactive),16.6% (inactive),13.9% (inactive),30.4% (inactive),19.1% (inactive)
C[C@H]1[C@H](C)CC[C@]2(C(=O)OCCOCCOCC[P+](c3ccccc3)(c3ccccc3)c3ccccc3)CC[C@]3(C)C(=CC[C@@H]4[C@@]5(C)CC[C@H](OC(=O)C(Cl)Cl)C(C)(C)[C@@H]5CC[C@]43C)[C@H]12,0.348% (active),11% (inactive),37.3% (inactive),6.72% (active),-0.459% (active),15.1% (inactive),16.1% (inactive),38.4% (inactive),69% (inactive),21.8% (inactive),-66.3% (active),-24.1% (active),12.5% (inactive),2.81% (active),-36.3% (active),19.1% (inactive),7.09% (active)
C=C(C)[C@@H]1CC[C@]2(C(=O)O)CC[C@]3(C)[C@H](CC[C@@H]4[C@@]5(C)C[C@@H](CC#Cc6ccc(Cl)cc6)C(=O)C(C)(C)[C@@H]5CC[C@]43C)[C@@H]12,22.5% (inactive),48.1% (inactive),70.9% (inactive),29.1% (inactive),61.5% (inactive),70.1% (inactive),46.6% (inactive),55.3% (inactive),71.7% (inactive),39.4% (inactive),46.5% (inactive),46.6% (inactive),41.3% (inactive),36.3% (inactive),22% (inactive),50.3% (inactive),26.3% (inactive)
O=C(Nc1nc2ccc(C(F)(F)F)cc2s1)c1cc(Cl)ccc1O,-5.53% (active),12.9% (inactive),28% (inactive),20.2% (inactive),-16.2% (active),30.8% (inactive),8.08% (active),5.64% (active),-4.36% (active),-5.13% (active),-8.57% (active),10.2% (inactive),12.8% (inactive),-1.08% (active),4.81% (active),10.9% (inactive),8.91% (active)
COc1ccc(N(C)c2nc(Cl)nc3ccn(C)c23)cc1,6.35% (active),0.816% (active),30.6% (inactive),36.6% (inactive),7.76% (active),26.1% (inactive),-12.3% (active),36.8% (inactive),3.41% (active),74.9% (inactive),-4.36% (active),-26.4% (active),21.9% (inactive),13.6% (inactive),-7.01% (active),15.8% (inactive),5.77% (active)
CC1=C(CCCOC(=O)NCCCl)C2=C(C)C3(CC3)[C@@](C)(O)C(=O)C2=C1,80% (inactive),36.9% (inactive),28.1% (inactive),14.6% (inactive),-13.7% (active),4.17% (active),2.71% (active),99.8% (inactive),29.2% (inactive),16% (inactive),17.5% (inactive),84.8% (inactive),80.3% (inactive),29.8% (inactive),28.2% (inactive),28.8% (inactive),79.2% (inactive)
O=C(C[n+]1cccc2cc(Cl)ccc21)c1ccc2c(c1)CCCC2,7.65% (active),25.6% (inactive),28.3% (inactive),16.2% (inactive),16.9% (inactive),33.7% (inactive),0.868% (active),37.5% (inactive),101% (inactive),2.41% (active),22.2% (inactive),10.8% (inactive),35.6% (inactive),4.57% (active),7.99% (active),27.7% (inactive),14.7% (inactive)
Nc1c(C(=O)Nc2ccccc2Cl)sc2nc3c(cc12)CN(Cc1ccccc1)CC3,103% (inactive),118% (inactive),95.5% (inactive),113% (inactive),91.2% (inactive),87.5% (inactive),85.1% (inactive),108% (inactive),99.8% (inactive),87.8% (inactive),93.8% (inactive),107% (inactive),94.1% (inactive),92.9% (inactive),103% (inactive),96.5% (inactive),96.1% (inactive)
Nc1ccccc1NS(=O)(=O)c1ccc(Cl)cc1,95% (inactive),108% (inactive),95.3% (inactive),100% (inactive),105% (inactive),98.3% (inactive),105% (inactive),98.6% (inactive),97.3% (inactive),106% (inactive),101% (inactive),90.6% (inactive),99.3% (inactive),94% (inactive),97% (inactive),84.4% (inactive),100% (inactive)
